# Experimental data from the supplement of paper PMC7724964.
# T1: KAT8 2-458 Tudor-knot+MOZ_SAS (domain begin residue: 2, domain end residue: 458), Q9H7Z6
# T1 chain: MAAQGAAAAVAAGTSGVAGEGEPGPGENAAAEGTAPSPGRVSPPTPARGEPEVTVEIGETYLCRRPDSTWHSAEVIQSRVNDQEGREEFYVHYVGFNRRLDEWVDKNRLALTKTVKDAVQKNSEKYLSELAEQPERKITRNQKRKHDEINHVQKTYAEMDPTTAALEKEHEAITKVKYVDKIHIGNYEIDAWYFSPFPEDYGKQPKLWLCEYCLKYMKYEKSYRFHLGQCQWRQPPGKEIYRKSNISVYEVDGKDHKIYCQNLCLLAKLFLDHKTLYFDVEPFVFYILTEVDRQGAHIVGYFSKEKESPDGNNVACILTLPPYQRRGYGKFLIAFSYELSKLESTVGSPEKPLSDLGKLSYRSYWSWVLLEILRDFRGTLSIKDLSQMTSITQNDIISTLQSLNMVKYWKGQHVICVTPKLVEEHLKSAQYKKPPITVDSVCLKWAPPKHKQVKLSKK
# T2: TDRD1 261-449 TUDOR (domain begin residue: 261, domain end residue: 449), Q9BXT4
# T2 chain: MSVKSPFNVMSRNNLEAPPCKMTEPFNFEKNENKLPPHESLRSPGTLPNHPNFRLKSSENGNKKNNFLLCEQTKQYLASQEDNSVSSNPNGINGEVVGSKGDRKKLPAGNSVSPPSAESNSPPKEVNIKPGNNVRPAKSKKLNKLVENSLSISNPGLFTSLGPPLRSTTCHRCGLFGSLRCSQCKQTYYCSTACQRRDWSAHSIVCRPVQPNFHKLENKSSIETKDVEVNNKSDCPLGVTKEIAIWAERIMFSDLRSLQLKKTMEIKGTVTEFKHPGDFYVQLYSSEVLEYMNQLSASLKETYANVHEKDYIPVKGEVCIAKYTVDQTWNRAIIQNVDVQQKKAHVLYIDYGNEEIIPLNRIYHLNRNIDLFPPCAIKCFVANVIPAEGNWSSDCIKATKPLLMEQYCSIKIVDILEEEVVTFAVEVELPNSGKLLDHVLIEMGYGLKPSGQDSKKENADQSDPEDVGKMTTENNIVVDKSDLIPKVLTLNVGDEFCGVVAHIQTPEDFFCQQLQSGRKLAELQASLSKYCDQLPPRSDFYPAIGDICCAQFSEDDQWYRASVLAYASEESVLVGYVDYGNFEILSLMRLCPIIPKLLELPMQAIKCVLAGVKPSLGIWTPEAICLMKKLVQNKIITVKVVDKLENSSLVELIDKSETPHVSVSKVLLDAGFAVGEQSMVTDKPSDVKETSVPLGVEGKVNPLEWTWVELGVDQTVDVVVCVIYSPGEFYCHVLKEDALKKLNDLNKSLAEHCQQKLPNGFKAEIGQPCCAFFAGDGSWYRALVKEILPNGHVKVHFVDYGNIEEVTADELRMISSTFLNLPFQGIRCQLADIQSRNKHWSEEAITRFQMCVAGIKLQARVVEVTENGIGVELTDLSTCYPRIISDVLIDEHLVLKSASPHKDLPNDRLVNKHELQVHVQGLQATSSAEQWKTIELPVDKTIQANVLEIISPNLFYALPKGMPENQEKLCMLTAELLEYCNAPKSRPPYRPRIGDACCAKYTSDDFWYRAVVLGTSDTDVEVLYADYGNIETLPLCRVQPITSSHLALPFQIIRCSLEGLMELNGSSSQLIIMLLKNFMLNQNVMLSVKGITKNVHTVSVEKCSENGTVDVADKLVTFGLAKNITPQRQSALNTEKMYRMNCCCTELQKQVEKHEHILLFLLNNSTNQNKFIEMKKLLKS
# T3: IRS1 157-267 IRS (domain begin residue: 157, domain end residue: 267), P35568
# T3 chain: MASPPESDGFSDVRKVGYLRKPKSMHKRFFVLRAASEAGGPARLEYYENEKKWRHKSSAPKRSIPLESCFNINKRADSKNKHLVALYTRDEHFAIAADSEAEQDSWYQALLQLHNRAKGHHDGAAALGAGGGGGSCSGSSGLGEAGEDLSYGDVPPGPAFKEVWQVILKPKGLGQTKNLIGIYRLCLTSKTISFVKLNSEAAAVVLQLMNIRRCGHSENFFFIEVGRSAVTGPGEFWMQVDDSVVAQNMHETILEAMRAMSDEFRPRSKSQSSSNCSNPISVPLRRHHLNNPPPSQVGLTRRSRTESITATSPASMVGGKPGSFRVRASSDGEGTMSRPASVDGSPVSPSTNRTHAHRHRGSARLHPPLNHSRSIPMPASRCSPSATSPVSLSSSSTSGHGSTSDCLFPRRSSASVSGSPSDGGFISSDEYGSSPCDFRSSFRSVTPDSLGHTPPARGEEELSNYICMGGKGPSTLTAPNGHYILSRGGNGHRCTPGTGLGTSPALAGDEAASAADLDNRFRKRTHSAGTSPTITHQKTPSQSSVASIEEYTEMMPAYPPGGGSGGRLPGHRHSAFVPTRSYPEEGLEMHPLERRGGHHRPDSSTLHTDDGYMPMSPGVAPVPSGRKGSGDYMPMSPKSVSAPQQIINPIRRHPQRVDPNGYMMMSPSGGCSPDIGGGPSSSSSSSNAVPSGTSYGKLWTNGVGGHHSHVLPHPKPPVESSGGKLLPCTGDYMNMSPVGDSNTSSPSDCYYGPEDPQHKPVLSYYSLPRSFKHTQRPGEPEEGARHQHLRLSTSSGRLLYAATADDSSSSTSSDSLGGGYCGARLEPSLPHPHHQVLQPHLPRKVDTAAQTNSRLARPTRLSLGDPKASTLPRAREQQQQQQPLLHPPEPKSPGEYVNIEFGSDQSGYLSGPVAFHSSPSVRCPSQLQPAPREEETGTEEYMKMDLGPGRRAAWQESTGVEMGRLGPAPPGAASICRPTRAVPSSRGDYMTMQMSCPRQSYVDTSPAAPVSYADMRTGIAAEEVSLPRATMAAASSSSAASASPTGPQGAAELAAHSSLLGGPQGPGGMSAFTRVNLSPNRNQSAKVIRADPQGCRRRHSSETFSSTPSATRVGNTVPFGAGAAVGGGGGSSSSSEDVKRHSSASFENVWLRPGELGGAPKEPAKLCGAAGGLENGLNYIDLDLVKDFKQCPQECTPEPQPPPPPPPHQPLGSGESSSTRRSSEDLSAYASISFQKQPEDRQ
# T4: LBR 1-67 LBR_tudor (domain begin residue: 1, domain end residue: 67), Q14739
# T4 chain: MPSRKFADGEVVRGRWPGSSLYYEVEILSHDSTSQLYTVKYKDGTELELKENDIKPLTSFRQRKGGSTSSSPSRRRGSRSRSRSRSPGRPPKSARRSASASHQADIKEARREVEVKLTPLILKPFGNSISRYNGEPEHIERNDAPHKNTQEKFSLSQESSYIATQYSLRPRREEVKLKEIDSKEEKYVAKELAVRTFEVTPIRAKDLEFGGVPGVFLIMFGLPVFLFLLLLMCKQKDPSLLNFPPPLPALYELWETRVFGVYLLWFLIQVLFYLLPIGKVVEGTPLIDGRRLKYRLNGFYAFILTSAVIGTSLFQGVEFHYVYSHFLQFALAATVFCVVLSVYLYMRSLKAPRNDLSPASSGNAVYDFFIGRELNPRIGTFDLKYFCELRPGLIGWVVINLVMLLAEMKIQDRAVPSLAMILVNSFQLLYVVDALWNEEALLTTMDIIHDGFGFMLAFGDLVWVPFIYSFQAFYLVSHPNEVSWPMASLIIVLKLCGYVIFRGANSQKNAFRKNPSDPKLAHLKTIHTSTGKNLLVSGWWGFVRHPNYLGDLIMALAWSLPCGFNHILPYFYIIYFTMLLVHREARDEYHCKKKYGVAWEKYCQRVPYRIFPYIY
# T5: RARA 175-421 Hormone_recep (domain begin residue: 175, domain end residue: 421), P10276
# T5 chain: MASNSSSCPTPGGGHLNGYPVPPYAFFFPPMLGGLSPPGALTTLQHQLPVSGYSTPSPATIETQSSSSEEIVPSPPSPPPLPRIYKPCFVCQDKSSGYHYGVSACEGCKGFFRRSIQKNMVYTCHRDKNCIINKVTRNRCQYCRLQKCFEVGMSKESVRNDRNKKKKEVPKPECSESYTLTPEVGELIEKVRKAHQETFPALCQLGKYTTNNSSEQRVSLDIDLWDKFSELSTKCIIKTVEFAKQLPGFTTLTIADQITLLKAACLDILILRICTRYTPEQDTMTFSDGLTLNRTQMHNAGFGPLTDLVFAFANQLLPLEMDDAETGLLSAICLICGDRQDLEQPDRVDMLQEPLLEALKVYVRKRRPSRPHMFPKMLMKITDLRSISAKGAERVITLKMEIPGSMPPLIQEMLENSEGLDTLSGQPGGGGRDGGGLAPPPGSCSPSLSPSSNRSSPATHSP
# Target: T1, KAT8 2-458 Tudor-knot+MOZ_SAS (domain …
# Assay: phage ELISA signal ratio (GST-PRM binding over GST background); higher = stronger binding of peptide-phage to the PRM
# In short: (§1)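 Human peptide recognition domains were expressed in 96-well plates as fusions to the C-terminus of glutathione S-transferase (GST) and selected against an M13 phage library displaying randomized hexadecapeptides, cysteine-free and glycine-flanked, on the gene-8 major coat protein. Five selection rounds were run, and approximately 48 individual clones from rounds 4 and 5 were tested by phage ELISA. Each value is the ELISA signal on the GST-domain fusion divided by the signal on GST alone. Positive clones were sequenced.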
row,Binder,phage ELISA signal ratio
1,YIDHMYDVVMYEEIEW,3.94

# Target: T2, TDRD1 261-449 TUDOR (domain begin …
# Assay: as above
# In short: as §1
row,Binder,phage ELISA signal ratio
1,YIDHMYDVVMYEEIEW,8.98

# Target: KDM6A 1-520 TPR_8 (domain begin residue: 1, domain end residue: 520), O15550
# Assay: as above
# In short: as §1
# KDM6A 1-520 TPR_8 (domain begin residue: 1, domain end residue: 520), O15550, sequence (O15550 whole entry): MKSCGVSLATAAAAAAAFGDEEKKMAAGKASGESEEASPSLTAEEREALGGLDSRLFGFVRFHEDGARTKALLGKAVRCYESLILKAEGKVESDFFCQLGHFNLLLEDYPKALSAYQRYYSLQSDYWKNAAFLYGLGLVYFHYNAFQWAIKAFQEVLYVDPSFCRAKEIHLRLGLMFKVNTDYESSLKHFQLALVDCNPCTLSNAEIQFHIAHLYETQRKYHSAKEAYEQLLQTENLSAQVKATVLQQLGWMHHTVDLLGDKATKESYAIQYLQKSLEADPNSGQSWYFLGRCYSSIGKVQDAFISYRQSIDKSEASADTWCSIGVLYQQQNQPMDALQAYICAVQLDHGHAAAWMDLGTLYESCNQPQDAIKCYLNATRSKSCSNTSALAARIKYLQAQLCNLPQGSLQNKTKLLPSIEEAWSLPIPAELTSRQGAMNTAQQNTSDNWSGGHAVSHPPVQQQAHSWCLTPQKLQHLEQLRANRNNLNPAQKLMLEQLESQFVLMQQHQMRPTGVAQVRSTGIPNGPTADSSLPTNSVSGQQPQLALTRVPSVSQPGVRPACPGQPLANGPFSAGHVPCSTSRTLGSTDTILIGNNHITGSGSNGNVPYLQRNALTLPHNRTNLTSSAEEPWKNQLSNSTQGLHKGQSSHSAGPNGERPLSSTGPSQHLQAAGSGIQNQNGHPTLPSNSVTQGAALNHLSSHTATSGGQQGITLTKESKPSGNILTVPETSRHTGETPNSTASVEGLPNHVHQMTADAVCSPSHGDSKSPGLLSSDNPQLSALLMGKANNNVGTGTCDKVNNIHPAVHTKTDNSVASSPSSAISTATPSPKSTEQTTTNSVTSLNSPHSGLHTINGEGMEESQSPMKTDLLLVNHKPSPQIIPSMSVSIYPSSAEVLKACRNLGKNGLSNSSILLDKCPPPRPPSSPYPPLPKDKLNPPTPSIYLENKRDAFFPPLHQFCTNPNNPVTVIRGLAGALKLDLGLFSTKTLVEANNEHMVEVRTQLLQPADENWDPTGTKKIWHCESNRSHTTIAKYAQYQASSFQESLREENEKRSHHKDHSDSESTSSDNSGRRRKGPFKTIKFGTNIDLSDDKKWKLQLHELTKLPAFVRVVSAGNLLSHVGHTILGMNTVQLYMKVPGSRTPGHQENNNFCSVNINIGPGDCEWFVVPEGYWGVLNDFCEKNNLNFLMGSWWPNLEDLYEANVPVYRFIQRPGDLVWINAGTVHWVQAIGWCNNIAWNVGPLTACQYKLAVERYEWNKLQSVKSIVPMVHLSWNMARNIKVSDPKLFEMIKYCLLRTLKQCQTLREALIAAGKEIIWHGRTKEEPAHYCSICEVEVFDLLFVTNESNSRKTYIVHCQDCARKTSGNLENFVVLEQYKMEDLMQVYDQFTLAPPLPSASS
row,Binder,phage ELISA signal ratio
1,WENIWDDMIEQIIIPQ,8.83
2,QWLEWISPEIDFTPME,3.57
3,WGWDDIPALQEMKPTN,7.16
4,IYLDQWFEEISTYVPA,8.33
5,VEVDYFNSMYEAMSFM,4.78
6,YHWDNLLEPTIQTYMG,7.69
7,SPNVVEYPDWFMWAIE,7.87
8,WAEELYHSTQWLGVTE,5.83

# Target: HSPA9 438-651 HSP70 (domain begin residue: 438, domain end residue: 651), P38646
# Assay: as above
# In short: as §1
# HSPA9 438-651 HSP70 (domain begin residue: 438, domain end residue: 651), P38646, sequence (P38646 whole entry): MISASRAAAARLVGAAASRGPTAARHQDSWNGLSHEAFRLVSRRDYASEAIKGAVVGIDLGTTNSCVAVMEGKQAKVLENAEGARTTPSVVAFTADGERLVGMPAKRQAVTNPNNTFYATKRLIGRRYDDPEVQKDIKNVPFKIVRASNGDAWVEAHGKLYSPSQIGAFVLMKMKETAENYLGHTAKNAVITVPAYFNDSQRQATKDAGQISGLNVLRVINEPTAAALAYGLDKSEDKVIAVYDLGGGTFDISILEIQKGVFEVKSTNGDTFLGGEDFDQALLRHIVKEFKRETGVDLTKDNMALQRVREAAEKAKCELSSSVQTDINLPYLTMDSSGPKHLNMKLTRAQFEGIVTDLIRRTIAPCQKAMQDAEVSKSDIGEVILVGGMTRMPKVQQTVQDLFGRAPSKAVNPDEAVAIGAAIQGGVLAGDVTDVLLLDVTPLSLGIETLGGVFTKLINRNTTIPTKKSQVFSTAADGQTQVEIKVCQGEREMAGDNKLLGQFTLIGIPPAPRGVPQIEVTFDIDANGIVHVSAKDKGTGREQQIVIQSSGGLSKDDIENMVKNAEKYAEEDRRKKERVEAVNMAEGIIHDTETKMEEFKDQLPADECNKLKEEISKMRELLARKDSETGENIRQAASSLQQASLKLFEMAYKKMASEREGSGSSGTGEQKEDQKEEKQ
row,Binder,phage ELISA signal ratio
1,PYGLTAEGYERFLWLV,28
2,STEFFYDWGYWEQMIE,19.8
3,TYYLDPFAWEYLQAEY,20.2

# Target: T3, IRS1 157-267 IRS (domain begin residue: …
# Assay: as above
# In short: as §1
row,Binder,phage ELISA signal ratio
1,SDMNWWEEWDFFLARE,15
2,GYENWIPEGYRWQDWK,18
3,WIPADFQEWMELVAYD,22.4

# Target: T4, LBR 1-67 LBR_tudor (domain begin …
# Assay: as above
# In short: as §1
row,Binder,phage ELISA signal ratio
1,FHGIWVQDELRVWMMD,8.63
2,QQQKHPNFALHYHQDQ,6.64
3,PFTAFFVMMEWVQVPK,2.52

# Target: MAD2L1 2-205 HORMA (domain begin residue: 2, domain end residue: 205), Q13257
# Assay: as above
# In short: as §1
# MAD2L1 2-205 HORMA (domain begin residue: 2, domain end residue: 205), Q13257, sequence (Q13257 whole entry): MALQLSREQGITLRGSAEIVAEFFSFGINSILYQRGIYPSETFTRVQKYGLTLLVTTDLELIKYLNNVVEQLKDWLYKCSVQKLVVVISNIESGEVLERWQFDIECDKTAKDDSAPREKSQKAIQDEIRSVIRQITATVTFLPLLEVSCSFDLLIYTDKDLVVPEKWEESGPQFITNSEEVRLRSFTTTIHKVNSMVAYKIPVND
row,Binder,phage ELISA signal ratio
1,SGEWFKLPSFDEPRKG,6.3
2,SWWMLQGPKQMNEIHA,8.75

# Target: KPNB1 1-876 IBN_N+Arm (domain begin residue: 1, domain end residue: 876), Q14974
# Assay: as above
# In short: as §1
# KPNB1 1-876 IBN_N+Arm (domain begin residue: 1, domain end residue: 876), Q14974, sequence (Q14974 whole entry): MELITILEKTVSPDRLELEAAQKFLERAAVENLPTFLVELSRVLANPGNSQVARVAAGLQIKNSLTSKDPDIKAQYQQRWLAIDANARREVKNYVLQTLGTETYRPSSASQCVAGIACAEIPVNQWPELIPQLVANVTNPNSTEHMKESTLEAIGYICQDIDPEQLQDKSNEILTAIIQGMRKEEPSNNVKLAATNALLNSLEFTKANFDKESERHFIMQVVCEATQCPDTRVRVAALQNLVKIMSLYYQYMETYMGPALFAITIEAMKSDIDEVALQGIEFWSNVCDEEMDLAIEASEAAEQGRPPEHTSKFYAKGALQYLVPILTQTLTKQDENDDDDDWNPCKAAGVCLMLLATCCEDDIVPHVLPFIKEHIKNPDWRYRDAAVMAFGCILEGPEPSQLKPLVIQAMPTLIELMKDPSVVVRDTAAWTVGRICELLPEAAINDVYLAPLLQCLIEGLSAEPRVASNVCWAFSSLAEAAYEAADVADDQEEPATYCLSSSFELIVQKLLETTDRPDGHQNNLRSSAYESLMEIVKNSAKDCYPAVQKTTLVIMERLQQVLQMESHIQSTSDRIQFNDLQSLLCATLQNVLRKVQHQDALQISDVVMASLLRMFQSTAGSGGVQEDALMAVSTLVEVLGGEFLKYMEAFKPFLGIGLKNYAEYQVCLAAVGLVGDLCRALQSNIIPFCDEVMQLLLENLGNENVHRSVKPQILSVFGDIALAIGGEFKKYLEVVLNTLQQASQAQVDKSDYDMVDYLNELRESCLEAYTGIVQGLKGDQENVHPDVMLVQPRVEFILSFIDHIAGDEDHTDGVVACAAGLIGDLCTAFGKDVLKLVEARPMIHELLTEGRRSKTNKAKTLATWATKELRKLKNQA
row,Binder,phage ELISA signal ratio
1,WVETSTYPEWPAVFVF,16.3
2,YDFGPFMGVGAPSFQF,9.88
3,WDWVVREMSFDEVFIF,20.4
4,LDWMSMFDDYSSLFSV,16.8

# Target: KARS 71-214 tRNA_anti-codon (domain begin residue: 71, domain end residue: 214), Q15046
# Assay: as above
# In short: as §1
# KARS 71-214 tRNA_anti-codon (domain begin residue: 71, domain end residue: 214), Q15046, sequence (Q15046 whole entry, looked up, tested part not stated): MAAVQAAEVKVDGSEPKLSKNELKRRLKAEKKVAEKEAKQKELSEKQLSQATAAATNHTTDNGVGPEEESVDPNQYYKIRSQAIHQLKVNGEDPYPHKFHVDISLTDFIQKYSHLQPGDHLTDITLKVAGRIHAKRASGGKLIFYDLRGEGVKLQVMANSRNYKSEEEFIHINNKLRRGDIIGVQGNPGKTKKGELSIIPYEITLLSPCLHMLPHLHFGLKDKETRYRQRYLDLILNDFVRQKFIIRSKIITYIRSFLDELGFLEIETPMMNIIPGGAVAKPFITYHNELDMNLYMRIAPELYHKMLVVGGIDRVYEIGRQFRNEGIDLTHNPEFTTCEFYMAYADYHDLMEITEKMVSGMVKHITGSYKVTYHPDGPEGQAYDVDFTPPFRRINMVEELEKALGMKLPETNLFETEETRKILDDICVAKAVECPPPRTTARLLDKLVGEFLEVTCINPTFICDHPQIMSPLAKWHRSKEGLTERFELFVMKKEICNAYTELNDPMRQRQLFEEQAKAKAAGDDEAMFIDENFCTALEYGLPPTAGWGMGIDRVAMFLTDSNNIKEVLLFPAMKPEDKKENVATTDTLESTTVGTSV
row,Binder,phage ELISA signal ratio
1,DWEWYQYFNAPQPVKG,25.1
2,EQWEIEWLEHFNTYWE,17.2

# Target: T5, RARA 175-421 Hormone_recep (domain …
# Assay: as above
# In short: as §1
row,Binder,phage ELISA signal ratio
1,STEFFYDWGYWEQMIE,9.16

# Target: KMT2C 995-1055 PHD (domain begin residue: 995, domain end residue: 1055)
# Assay: as above
# In short: as §1
row,Binder,phage ELISA signal ratio
1,SIKGIYIDDVLRLIDQ,6.63

# Target: KMT2C 1055-1137 PHD (domain begin residue: 1055, domain end residue: 1137)
# Assay: as above
# In short: as §1
row,Binder,phage ELISA signal ratio
1,DNYMESMYEAMGDPKK,6.88
